Several values for one entry are separate records, joined by “and”; a condition that tells them apart may be missing. Identical values can stand only once. Screen size: about 65,000 compounds; about 45 (0.07%) were called active. Not all results are given here. A number with no mark means an inactive call. Calls follow the shape of the full dose curve.

Among the data in PubChem BioAssay AID448 (National Center for Advancing Translational Sciences (NCATS), 2006) are Potency values, retold here.
Potency is read from the fitted curve at half-maximal effect.

In the assay the test system is Schistosoma mansoni peroxiredoxin 2 (Prx2). Nature of the assay: Schistosoma Mansoni Peroxiredoxins (Prx2). The following applies: S. mansoni Prx2 activity coupled to TGR/GSH (TGR is thioredoxin glutathione reductase), NADPH fluorescence loss, qHTS. From the text: NIH Molecular Libraries Screening Centers Network [MLSCN]
NIH Chemical Genomics Center [NCGC]
David Williams [Illinois State University]
Schistosoma mansoni, a causative agent of schistosomiasis, resides in the bloodstream of their host up to 30 years without being eliminated by the host immune attack. One proposed survival mechanism is the production of an antioxidant "firewall" that neutralizes the oxidative assault of the host's immune attack. Schistosoma mansoni peroxiredoxins (Prx) are important parasite antioxidant proteins that play a crucial role in redox balance mechanisms. […] First, the proteins are essential for the parasite survival. […] Third, the protein(s) is amenable for study at the molecular level and can be produced in bacteria in large quantities, in soluble and active form. Inhibition of Prx activity was screened in a coupled-enzyme format with reducing equivalents being transferred from NADPH to […] intermediate via thioredoxin/glutathione reductase (TGR)-catalyzed reaction, then from thioredoxin to hydrogen peroxide via Prx-catalyzed electron transfer. A decrease in the fluorescence intensity of NADPH was used to measure the enzyme activity. Purified S. mansoni TGR and Prx were provided by Professor David L. Williams, Illinois State University.
NCGC Assay Protocol Summary:
100 mM phosphate buffer, pH 7.4, 10 mM EDTA, 0.01% Tween-20.
100 uM NADPH/25 nM TGR/700 uM GSH/50 nM Prx2 mixture in columns 1, 2, 5-48. Titration of control potassium antimonyl tartrate (PAT, from 1 mM, then 1:5) pin-transferred to lower half of column 2. Column 1 and upper half of column 2 are neutral (100% activity).
Three uL of reagents were dispensed to 1536-well Greiner black plates. Compounds and controls (20 nL) were transferred via Kalypsys PinTool. The plates were incubated for 15 min at room temperature, and then a 1 uL aliquot of 400 uM NADPH/700 uM GSH was added, immediately followed by a 1uL aliquot of 2.5 mM H2O2 (to start the reaction). The plate was transferred to ViewLux (Perkin-Elmer) High-throughput CCD imager where kinetic measurements (every 30 sec, for a total of 8 min) of NADPH fluorescence were taken using 365 nm excitation/450 nm emission filter set. During dispense, enzyme-containing reagent bottles were kept submerged into 4 deg C water bath to minimize degradation.
Keywords: NIH Roadmap, MLSCN, MLI, MLSMR, David Williams, Peroxyredoxin, Schistosoma mansoni, prx2, prx, , qHTS, NCGC
For orientation: Quantitative high-throughput screening tests each substance at several concentrations.
`CCNc1ncc2nc(CCc3ccccc3)c(=O)n(-c3ccc(OC)cc3)c2n1`: the Potency was more than 57 µM.

`Oc1c(Br)cc(CN(Cc2cc(Br)c(O)c(Br)c2)C2CCCCC2)cc1Br`: the Potency was more than 57 µM.

Take `COc1ccc(-n2c(=O)c(C)nc3cnc(N4CCOCC4)nc32)cc1`: the Potency is more than 57 µM.

On to `C[C@@H](N)[C@@H](C)Cc1ccccc1`, for which the Potency was more than 57 µM.

Regarding `CN1CCN2c3ccccc3Cc3ccccc3[C@@H]2C1`, the Potency is more than 57 µM.

With `CNc1nc(-c2ccccc2OC)nc2ccccc12`, the Potency was more than 57 µM.

Take `O=C(Nc1ccccc1)N[C@H]1C[C@H](C(=O)O)Nc2cc(Cl)cc(Cl)c21`: the Potency was more than 57 µM.

With `COc1ccc(C(=O)N/N=C2/C(=O)c3c(C)cc(C)cc3CC2(C)C)cc1`, the Potency was more than 57 µM.

For the compound `N#Cc1cc2[nH]c(=O)c(=O)[nH]c2cc1[N+](=O)[O-]`, the Potency was more than 25.6 µM.

In the case of `c1cncc(CNc2ccnc(-c3ccc4c(c3)OCO4)n2)c1`, the Potency was more than 57 µM.

For `O=C(c1csnn1)N1CCC2(CCN(Cc3nccs3)CC2)CC1`, the Potency is more than 57 µM.

With `COCCNc1ncnc2ccc(-c3ccccc3CN(C)C)cc12`, the Potency is more than 57 µM.

`O=c1c(-c2ccc(F)cc2)nc2cnc(N3CCOCC3)nc2n1-c1ccccc1`: the Potency is more than 11.4 µM.

For the compound `CC(=O)/C(=N\N=C(N)N)c1ccccc1`, the Potency was more than 57 µM.

Consider `COCCn1c(=O)c(-c2ccccc2)nc2cnc(N3CCOCC3)nc21`, for which the Potency was more than 57 µM.

On to `CN(C)c1ncc2nc(-c3ccc(F)cc3)c(=O)n(Cc3ccc(F)cc3)c2n1`, for which the Potency was more than 57 µM.

Take `O=C1NC(=O)[C@@](Cc2ccccc2)(c2cccnc2)N1`: the Potency was more than 57 µM.

In the case of `N#Cc1cccc(-c2ccc3ncnc(NCc4cccs4)c3c2)c1`, the Potency was more than 57 µM.

`O=C(Oc1ccc2c(c1)CN(Cc1ccccc1)CO2)c1ccccc1`: the Potency was more than 57 µM.

Regarding `O=C(O)c1nn(-c2ccc(Cl)cc2)c2c1C(=O)c1ccccc1C2=O`, the Potency is more than 57 µM.

Consider `O=C(O)c1c(Br)c(Br)c(Br)c(Br)c1C1c2ccc(O)cc2Oc2cc(O)ccc21`, for which the Potency is more than 57 µM.

As to `c1ccc2c(Nc3ccncc3)nc(-c3ccc4c(c3)OCO4)nc2c1`, the Potency was more than 57 µM.

For the compound `CCON=C1C(C)(C)C(C)(C)C(C)(C)C1(C)C`, the Potency is more than 57 µM.

Take `Cc1ccc(-c2nn(CC(C)(C)C)c3ncnc(N)c23)cc1`: the Potency is more than 57 µM.

In the case of `CN/C(=C\[N+](=O)[O-])NCCSCc1csc(CN(C)C)n1`, the Potency was more than 57 µM.

`c1ccc2nc(C3=NCCN3)cnc2c1`: the Potency was more than 57 µM.

Consider `Cc1[nH]c(N)nc(=S)c1CCCNc1ccccc1`, for which the Potency is more than 57 µM.

Take `COc1ncc2nc(-c3ccc(Cl)cc3)c(=O)n(C)c2n1`: the Potency was more than 57 µM.

For the compound `CCNc1ncc2ncc(=O)n(CCc3ccccc3)c2n1`, the Potency is more than 57 µM.

For `COc1ccccc1-c1cc(NCc2cccs2)ncn1`, the Potency was more than 57 µM.

Take `O=C(c1csnn1)N1CCC2(CC1)CN(c1ncccn1)C2`: the Potency is more than 57 µM.

In the case of `COCCn1c(=O)c(-c2cccc(F)c2)nc2cncnc21`, the Potency is more than 57 µM.

Take `Cc1c2c(nc3ccccc13)-c1cccc(=O)n1C2`: the Potency is more than 57 µM.

Take `O=C(c1ccco1)N1CCC[C@@]2(CCN(c3ccccc3)C2)C1`: the Potency is more than 57 µM.

As for `COc1ccc(C(=O)N2CCC3(CC2)CCN(c2ccccn2)CC3)cc1`, the Potency is more than 57 µM.

Turning to `CN(C)CC/C=C1\c2ccccc2CSc2ccccc21`, the Potency is more than 57 µM.

As for `COc1ccccc1CNc1ncnc2ccc(-c3ccc4c(c3)OCO4)cc12`, the Potency was more than 57 µM.

As for `CC(C)NC(=O)N1CCC2(CC1)CCN(C(=O)c1cccn1C)CC2`, the Potency was more than 57 µM.

For the compound `COc1ccccc1CNc1ccnc(-c2c(C)noc2C)n1`, the Potency is more than 57 µM.

Take `O=C(c1cnccn1)N1CCC[C@@]2(CCN(Cc3ccncc3)C2)C1`: the Potency was more than 57 µM.

For the compound `COc1ccccc1N1CCN(CCN2C(=O)c3ccccc3C(C)(C)C2=O)CC1`, the Potency is more than 57 µM.

`COC(=O)N1CCC2(CCCN(Cc3ccccc3OC)C2)CC1`: the Potency was more than 57 µM.

For `N#C/C(=C\c1ccc(O)c(O)c1)C(=O)NCc1ccccc1`, the Potency was > 57 µM and > 11.4 µM.

Turning to `COc1ccc(Oc2ncc3nc(-c4ccc(F)cc4)c(=O)n(C)c3n2)cc1`, the Potency was more than 57 µM.

Regarding `O=C(c1csnn1)N1CCC[C@@]2(CCN(c3cccc(-c4ccccc4)c3)C2)C1`, the Potency is more than 57 µM.

For `Clc1ccc(C=Nc2ccc3c(c2)Cc2ccccc2-3)c(Cl)c1`, the Potency is more than 57 µM.

Consider `CC(=O)N1CCC2(CCCN(c3ncccn3)C2)CC1`, for which the Potency was more than 57 µM.

Consider `Cc1ccc(S(=O)(=O)NC(=O)NN2C[C@H]3CCC[C@@H]3C2)cc1`, for which the Potency is more than 57 µM.

As to `COc1ccc2[nH]cc(CCNc3ncnc4ccc(-c5ccc(C(=O)N(C)C)cc5)cc34)c2c1`, the Potency was more than 57 µM.

As to `N#C/C(=C\c1ccc(O)c(O)c1)C(N)=O`, the Potency was more than 57 µM.

Consider `COC(=O)[C@@]1(Cc2ccc(F)cc2)[C@H]2c3cc(C(=O)N(C)C)n(CCc4c[nH]c5ccc(OC)cc45)c3C[C@H]2CN1C(=O)c1ccccc1`, for which the Potency was more than 57 µM.

With `CNc1ncnc2ccc(-c3cccc(NS(C)(=O)=O)c3)cc12`, the Potency was more than 57 µM.

Consider `Nc1ccc2[nH]cc(CCC(=O)O)c2c1`, for which the Potency was more than 57 µM.

For the compound `O=c1c(-c2ccc(F)c(F)c2)nc2cncnc2n1-c1ccccc1`, the Potency was more than 57 µM.

As to `COCCn1c(=O)c(-c2cccs2)nc2cnc(N3CCN(C)CC3)nc21`, the Potency was more than 57 µM.

`O=C(O)c1nccnc1C(=O)Nc1ccc(Br)cn1`: the Potency is more than 57 µM.

Take `Cc1nc2cnc(N3CCN(C)CC3)nc2n(CCC#N)c1=O`: the Potency was more than 57 µM.

For the compound `COc1ccccc1N1CCN(C[C@@H]2CN3C(=O)N(C)c4ccccc4C3=N2)CC1`, the Potency was more than 57 µM.

For `COC(=O)[C@@]1(Cc2ccc(OC)cc2)[C@H]2c3cc(C(=O)N4CCCC4)n(Cc4ccc(C(F)(F)F)nc4)c3C[C@H]2CN1C(=O)c1ccccc1`, the Potency was more than 57 µM.
